The test system of the assay is VDR:RXRa (NR concentration 270 nM, RXRa partner concentration 90 nM). Briefly: PBM binding z-score (relative to random genomic background probes); higher = stronger binding; sequences stand for … in GC…GCGATTGACAGCGTAGAATGAAGG
As to the method:
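Protein-binding microarray (Agilent 4x180K custom design, double-stranded 60-nt probes: 5' GC cap, 34-nt variable region, 24-nt constant primer region; full probe sequence given). Purified or IVT nuclear receptor:RXRα heterodimers (3:1 NR:RXRα, mostly 270:90 nM) or homodimers were incubated for 1 h in PBS with 2% milk and no ligand, then detected with Alexa488 antibodies. Fluorescence from o1-orientation probes (~5 replicates averaged) was converted to z-scores against 500 random hg19 background probes. Variable regions are seed direct-repeat (DR0–DR5) sites, all their single-nucleotide variants and half-site ablations.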
Sequence CCTTACGGGTCACGAGGTTACAGCACGACGAGCG had a PBM binding z-score of 5.28.
TCTATCAGTTGATTAGGGCAACCGAAACAGCGGA: the PBM binding z-score is 0.419.
Next, GCTTACGGGTCAAAGGTTATCGCATGAATAGAAT: 5.72; AATACAGGGTCATCGTAGGCCAAAGTACGCACAG: 5.62; ATGGAAAGGTCGAAGGTGAGTATACCCACCCGAA: 2.81.
The figure for ACTCGGAGGACAAAGCTCAGAGCTACGCCAGTGA is -0.859.
CGAACGAGGGCATGAGTTTATAGCAAATGCCGAT gave a PBM binding z-score of 3.02.
TCATATAGGAAAAAGGTGAAAGTCGGTGTGGTAA gave a PBM binding z-score of 1.21.
Regarding TGATTGAGGTTAAAGATCAGGGAACGTGGCGTCG, the PBM binding z-score turned out to be 1.94.
For the sequence CCTTACGGGGCACGAGGTTATAGCACGACGAGCG, the PBM binding z-score came to 0.986.
The sequence TCTATTAGTTGATTAGGGCAACCGTAACAGCGGA displayed a PBM binding z-score of 0.769.
Next, TCATATAGGTAAAAGGTGAAAGTTGGTGTGGTAA: 1.88; GATACAGGATCAAGGCCAGAGTACGCGTATTGAT: -0.308.
The figure for AGTCAAAGTTCAGGCCGAGGTAACGTAAAGCACG is 3.01; for CGTCCAAGGTCATAGGTGGTCAGTGAAGACAGAT it is 4.72; for TCTATTAGTTGAATAGGGCAACCGAAACAGCGGA it is 0.6.
Next, CGTAGCAGGCCAGGGTCACTCAAGCATTTCGCTT: 2.59.
With GATACAGAGTCAAGGCCAGAGTACGCGTATTGAT, the PBM binding z-score was -0.36.
Sequence TGTAAAAGTTCAAAGGTAACGTAAGTATCCACAC registered a PBM binding z-score of 4.65.
Sequence CGTCCAAGGTCAGCAGGTTAGTGAAAGCGACGTG had a PBM binding z-score of 4.07.
For the sequence ATCGAAAGGTCGAAGGTGATTATACCCACCCGAA, the PBM binding z-score was 2.61.
In turn, CCAAGTAGGTTATGGGGCATTCAGGCAACGGTGA gave a PBM binding z-score of -0.0794.
The figure for GCGACCGGGGCATCAGCAGGTTACCATAACTTAA is 0.435; for CATACAGGGTCAGCTAGGCCGGAGTAGGGACGGC it is 3.08; for CGAACTAGGTCATTGACAGGACAGTGATTAGTAA it is 2.47.
The sequence GCTAGCAGGCCATTTGGGTCACTCTATGACGGGC displayed a PBM binding z-score of 0.648.
As for ATCTCTAGGTAAAAGTTCTGTGAATCCCGAGGAT, the PBM binding z-score was -0.0345.
CAAACTAGGTCACCGGAATGTCAAAGTCCGCATG showed a PBM binding z-score of 3.06.
In turn, CCTAGTTGGTCAGGACGTCACACACCGGATATGA displayed a PBM binding z-score of 0.236.
Regarding TTACCAAGGTGAGCTGAGGTCGTTGATCCAACTC, the PBM binding z-score was found to be 4.19.
As to ATACCAAGGTGATCGTGAGGTTGTTGATACTAAC, the PBM binding z-score worked out at 0.679.
ACTAGCAGGCCAAGGTTCACTCAAGATTAGTCCG returned a PBM binding z-score of 2.01.
Turning to GATACAGGGTCAGCTAGAGGCCAGAGGATGGAAA, the PBM binding z-score came out at 3.12.
With TCTTGTAGATCAGCAGGTGAAGAAAGCTGGCCAA, the PBM binding z-score amounted to 0.208.
As to TCATATAGGCAAATGCTAGGTGAAAGTCCGATCT, the PBM binding z-score is 0.571.
For the sequence GATACAGCGTCAGCTAGAGGCCAGAGTATGGAAA, the PBM binding z-score was -0.922.
TCATGTAGATCAATAGAGGTTAAGAAAGTGCGCT had a PBM binding z-score of 1.93.
In turn, ACAGACAGCTGATGAAGGTAACTCAGGCTATCAT gave a PBM binding z-score of -0.282.
The figure for CCTCGCAGGCCAGGGTCACTCAAGCATTTCGCTT is 2.41; for TCTTGGAGATCAATAGAGGTTAAGAAAGTGCGCT it is 2.08.

The record behind these values is the supplement of paper PMC6555819.
